Measured values published in PubChem BioAssay (NCI).
Values joined by “and” are separate entries in the source; they are usually repeats but may differ in a detail not shown here. Equal entries are not always repeated. The panel holds about 83,000 compounds, 20% with a hit somewhere; the sample as a whole holds those more often.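 The test compound was applied at a single concentration to cells in 96-well plates for 48 hours, and percent growth was recorded.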 Active and inactive are the calls of the source. How the source made its calls: active means growth percent below 10; inactive means the rest.

Legend:
Assay in all cases: NCI-60 one-dose screen, 48 h (100 = growth as untreated, 0 = no growth, -100 = all killed)
Details in all cases: 10 µM unless noted
SK-MEL-2 melanoma = system: SK-MEL-2 melanoma
EKVX NSCLC = system: EKVX NSCLC
SN12C renal = system: SN12C renal
UO-31 renal = system: UO-31 renal
TK-10 renal = system: TK-10 renal
ACHN renal = system: ACHN renal
CAKI-1 renal = system: CAKI-1 renal
A498 renal = system: A498 renal
CCRF-CEM leukemia = system: CCRF-CEM leukemia
MOLT-4 leukemia = system: MOLT-4 leukemia
SR leukemia = system: SR leukemia
RPMI-8226 leukemia = system: RPMI-8226 leukemia
OVCAR-8 ovarian = system: OVCAR-8 ovarian
OVCAR-5 ovarian = system: OVCAR-5 ovarian
OVCAR-4 ovarian = system: OVCAR-4 ovarian
SK-OV-3 ovarian = system: SK-OV-3 ovarian
IGROV1 ovarian = system: IGROV1 ovarian
OVCAR-3 ovarian = system: OVCAR-3 ovarian
HS 578T breast = system: HS 578T breast
NCI/ADR-RES ovarian = system: NCI/ADR-RES ovarian

Question: `CCOC(=O)C1=C(C)NC(=O)NC1c1c(Cl)n(-c2ccccc2)c2ccccc12` (stereo not given) was tested. Which growth (SK-MEL-2 melanoma) did it give?
Answer: 102% (inactive)

Question: What about the growth (EKVX NSCLC) of the same compound?
Answer: 96.8% (inactive)

Question: And the growth (SN12C renal)?
Answer: 92.7% (inactive)

Question: And the growth (UO-31 renal)?
Answer: 54.2% (inactive)

Question: What about the growth (TK-10 renal) of the same compound?
Answer: 98.9% (inactive)

Question: What about the growth (ACHN renal) of the same compound?
Answer: 85.1% (inactive)

Question: What about the growth (CAKI-1 renal) of the same compound?
Answer: 70.7% (inactive)

Question: What about the growth (A498 renal) of the same compound?
Answer: 78.2% (inactive)

Question: And the growth (CCRF-CEM leukemia)?
Answer: 3.16% (active)

Question: What about the growth (MOLT-4 leukemia) of the same compound?
Answer: 78.8% (inactive)

Question: What about the growth (SR leukemia) of the same compound?
Answer: 68.6% (inactive)

Question: And the growth (RPMI-8226 leukemia)?
Answer: 68.4% (inactive)

Question: What about the growth (OVCAR-8 ovarian) of the same compound?
Answer: 85.6% (inactive)

Question: And the growth (OVCAR-5 ovarian)?
Answer: 84.7% (inactive)

Question: What about the growth (OVCAR-4 ovarian) of the same compound?
Answer: 96% (inactive)

Question: And the growth (SK-OV-3 ovarian)?
Answer: 85.9% (inactive)

Question: And the growth (IGROV1 ovarian)?
Answer: 66.1% (inactive)

Question: What about the growth (OVCAR-3 ovarian) of the same compound?
Answer: 69.2% (inactive)

Question: And the growth (HS 578T breast)?
Answer: 76.1% (inactive)

Question: What about the growth (NCI/ADR-RES ovarian) of the same compound?
Answer: 85% (inactive)

Question: Which results are given for `CN(C)C1CCN(C(=O)c2ccc(NC(=O)Nc3ccc(-c4nc(N5CCOCC5)c5cccn5n4)cc3)cc2)CC1`?
Answer: growth (SK-MEL-2 melanoma): -7.66% (active); growth (EKVX NSCLC): -15% (active); growth (SN12C renal): 4.15% (active); growth (UO-31 renal): 8.27% (active); growth (TK-10 renal): -20.9% (active); growth (ACHN renal): 2.19% (active); growth (CAKI-1 renal): 69.6% (inactive); growth (A498 renal): -54.9% (active); growth (CCRF-CEM leukemia): 10.5% (inactive); growth (MOLT-4 leukemia): 0.188% (active); growth (SR leukemia): 8.47% (active); growth (RPMI-8226 leukemia): -20.8% (active); growth (OVCAR-8 ovarian): -0.587% (active); growth (OVCAR-5 ovarian): -0.314% (active); growth (OVCAR-4 ovarian): -26.9% (active); growth (SK-OV-3 ovarian): -30.8% (active); growth (IGROV1 ovarian): -26.4% (active); growth (OVCAR-3 ovarian): -12% (active); growth (HS 578T breast): -32.6% (active); growth (NCI/ADR-RES ovarian): 85.1% (inactive)

Question: Which growth (SK-MEL-2 melanoma) does the source give for `Nc1c(C(=O)Nc2ccncc2)sc2nc3c(cc12)CCCCCCCC3` here?
Answer: -86.7% (active)

Question: What about the growth (EKVX NSCLC) of the same compound?
Answer: -31.2% (active)

Question: And the growth (SN12C renal)?
Answer: -65.1% (active)

Question: What about the growth (UO-31 renal) of the same compound?
Answer: -95% (active)

Question: And the growth (TK-10 renal)?
Answer: -75.6% (active)

Question: What about the growth (ACHN renal) of the same compound?
Answer: -98.8% (active)

Question: And the growth (CAKI-1 renal)?
Answer: -94.8% (active)

Question: And the growth (A498 renal)?
Answer: -9% (active)

Question: What about the growth (CCRF-CEM leukemia) of the same compound?
Answer: -37.9% (active)

Question: And the growth (MOLT-4 leukemia)?
Answer: -40.6% (active)

Question: And the growth (SR leukemia)?
Answer: -27.5% (active)

Question: And the growth (RPMI-8226 leukemia)?
Answer: -49% (active)

Question: And the growth (OVCAR-8 ovarian)?
Answer: -90.6% (active)

Question: What about the growth (OVCAR-5 ovarian) of the same compound?
Answer: -75.8% (active)

Question: What about the growth (OVCAR-4 ovarian) of the same compound?
Answer: -84.6% (active)

Question: And the growth (SK-OV-3 ovarian)?
Answer: -92.1% (active)

Question: And the growth (IGROV1 ovarian)?
Answer: -73.7% (active)

Question: What about the growth (OVCAR-3 ovarian) of the same compound?
Answer: -81.8% (active)

Question: And the growth (HS 578T breast)?
Answer: -37.1% (active)

Question: And the growth (NCI/ADR-RES ovarian)?
Answer: -64.8% (active)

Question: How did the growth (SK-MEL-2 melanoma) turn out when `COc1nc2ccc(C)cc2cc1/C=[N+](\[O-])c1ccccc1` was run?
Answer: 100% (inactive)

Question: And the growth (EKVX NSCLC)?
Answer: 77.8% (inactive)

Question: And the growth (SN12C renal)?
Answer: 90.1% (inactive)

Question: And the growth (UO-31 renal)?
Answer: 59.4% (inactive)

Question: What about the growth (TK-10 renal) of the same compound?
Answer: 116% (inactive)

Question: And the growth (ACHN renal)?
Answer: 83.5% (inactive)

Question: And the growth (CAKI-1 renal)?
Answer: 82.3% (inactive)

Question: What about the growth (A498 renal) of the same compound?
Answer: 75.6% (inactive)

Question: What about the growth (CCRF-CEM leukemia) of the same compound?
Answer: 46.6% (inactive)

Question: What about the growth (MOLT-4 leukemia) of the same compound?
Answer: 82.8% (inactive)

Question: And the growth (SR leukemia)?
Answer: 39.9% (inactive)

Question: And the growth (RPMI-8226 leukemia)?
Answer: 69.1% (inactive)

Question: What about the growth (OVCAR-8 ovarian) of the same compound?
Answer: 95.3% (inactive)

Question: What about the growth (OVCAR-5 ovarian) of the same compound?
Answer: 92.6% (inactive)

Question: What about the growth (OVCAR-4 ovarian) of the same compound?
Answer: 83.7% (inactive)

Question: And the growth (SK-OV-3 ovarian)?
Answer: 79.9% (inactive)

Question: And the growth (IGROV1 ovarian)?
Answer: 75.2% (inactive)

Question: And the growth (OVCAR-3 ovarian)?
Answer: 96.6% (inactive)

Question: What about the growth (HS 578T breast) of the same compound?
Answer: 91% (inactive)

Question: What about the growth (NCI/ADR-RES ovarian) of the same compound?
Answer: 81.1% (inactive)

Question: With `O=C(/C=C/c1ccccc1)c1cccs1` as the compound, how does the growth (SK-MEL-2 melanoma) read?
Answer: 105% (inactive) and 107% (inactive)

Question: What about the growth (EKVX NSCLC) of the same compound?
Answer: 97.6% (inactive) and 94.7% (inactive)

Question: And the growth (SN12C renal)?
Answer: 96.7% (inactive) and 94.1% (inactive)

Question: And the growth (UO-31 renal)?
Answer: 88.9% (inactive) and 94.1% (inactive)

Question: What about the growth (TK-10 renal) of the same compound?
Answer: 95.5% (inactive) and 103% (inactive)

Question: What about the growth (ACHN renal) of the same compound?
Answer: 100% (inactive) and 110% (inactive)

Question: What about the growth (CAKI-1 renal) of the same compound?
Answer: 99.9% (inactive) and 93.7% (inactive)

Question: What about the growth (A498 renal) of the same compound?
Answer: 94.4% (inactive) and 91.6% (inactive)

Question: What about the growth (CCRF-CEM leukemia) of the same compound?
Answer: 82.7% (inactive)

Question: And the growth (MOLT-4 leukemia)?
Answer: 109% (inactive) and 96% (inactive)

Question: And the growth (SR leukemia)?
Answer: 94.9% (inactive) and 24.1% (inactive)

Question: And the growth (RPMI-8226 leukemia)?
Answer: 49.3% (inactive) and 6.44% (active)

Question: And the growth (OVCAR-8 ovarian)?
Answer: 97.5% (inactive) and 94% (inactive)

Question: And the growth (OVCAR-5 ovarian)?
Answer: 93.2% (inactive) and 108% (inactive)

Question: What about the growth (OVCAR-4 ovarian) of the same compound?
Answer: 97.7% (inactive) and 87.3% (inactive)

Question: What about the growth (SK-OV-3 ovarian) of the same compound?
Answer: 104% (inactive) and 112% (inactive)

Question: And the growth (IGROV1 ovarian)?
Answer: 104% (inactive) and 116% (inactive)

Question: What about the growth (OVCAR-3 ovarian) of the same compound?
Answer: 97% (inactive) and 117% (inactive)

Question: And the growth (HS 578T breast)?
Answer: 100% (inactive)

Question: What about the growth (NCI/ADR-RES ovarian) of the same compound?
Answer: 99.5% (inactive) and 100% (inactive)

Question: Which growth (SK-MEL-2 melanoma) does the source give for `CN(C)c1ccc2nc3ccc(=O)cc-3sc2c1` here?
Answer: 13.8% (inactive) and 35.6% (inactive)

Question: And the growth (EKVX NSCLC)?
Answer: 41.3% (inactive)

Question: What about the growth (SN12C renal) of the same compound?
Answer: 41.9% (inactive) and 34.5% (inactive)

Question: What about the growth (UO-31 renal) of the same compound?
Answer: 14.8% (inactive) and 31.4% (inactive)

Question: What about the growth (TK-10 renal) of the same compound?
Answer: 60.9% (inactive) and 67.4% (inactive)

Question: And the growth (ACHN renal)?
Answer: 20% (inactive) and 21.7% (inactive)

Question: And the growth (CAKI-1 renal)?
Answer: 34.1% (inactive) and 22.3% (inactive)

Question: And the growth (A498 renal)?
Answer: 85.7% (inactive)

Question: And the growth (CCRF-CEM leukemia)?
Answer: 13% (inactive) and 20.1% (inactive)

Question: What about the growth (MOLT-4 leukemia) of the same compound?
Answer: -18.7% (active) and 20.2% (inactive)

Question: And the growth (SR leukemia)?
Answer: 7.73% (active) and 17.9% (inactive)

Question: And the growth (RPMI-8226 leukemia)?
Answer: 12.8% (inactive) and 13.8% (inactive)

Question: What about the growth (OVCAR-8 ovarian) of the same compound?
Answer: 28.1% (inactive) and 6.61% (active)

Question: What about the growth (OVCAR-5 ovarian) of the same compound?
Answer: 86.6% (inactive) and 88.5% (inactive)

Question: And the growth (OVCAR-4 ovarian)?
Answer: 2.9% (active)

Question: And the growth (SK-OV-3 ovarian)?
Answer: 81.7% (inactive) and 93.7% (inactive)

Question: And the growth (IGROV1 ovarian)?
Answer: 50.2% (inactive) and 57.1% (inactive)

Question: And the growth (OVCAR-3 ovarian)?
Answer: -7.17% (active) and -6.79% (active)

Question: And the growth (HS 578T breast)?
Answer: 79.4% (inactive) and 79.2% (inactive)

Question: What about the growth (NCI/ADR-RES ovarian) of the same compound?
Answer: 14.7% (inactive) and 46.2% (inactive)
